Compound activity (PubChem BioAssay)
HT1080-NT tox: kills 2HG-producing HT-1080-NT fibrosarcoma cells; HT-1080-NT fibrosarcoma viability, CellTiter-Glo ATP luminescence, 48 h; Potency, µM (titrated, usually from 46.1 µM), for inactives: at the highest dose activity, negative = less viability, usual class: cytotoxic; 360,000 compounds, 1.6% hits; AID 686970;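 also: NT is the 2HG producing partner of a matched IDH1 knockdown line; 0% = DMSO-treated cells and -100% = media-only wells without cells; nearly all actives have a fitted effect of over 55% in size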
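Viability of the 2HG-overproducing fibrosarcoma line after 48 hours of compound exposure at 37 degrees C was determined by luminescence with CellTiter-Glo, and concentration-effect curves were then fitted and categorized.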
TGFb inhibitor: TGF-b pathway inhibition. HepG2 CAGA-GFP TGF-b/SMAD3 reporter, GFP fluorescence, 18 h; TGF-beta stimulated, 500 pg/mL final. Potency, µM (series often up to 46.1 µM), without a hit: top-dose activity, negative = inhibition, hits mostly inhibitors. 410,000 compounds, 1.2% hits. AID 588855; also: % is scaled to controls: 0 for no effect and ±100 for the full control effect; nearly all actives have a fitted effect of over 65% in size
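Inhibition of TGF-beta-driven CAGA-GFP reporter expression in HEPG2 cells is measured by cellular GFP fluorescence after 18 h stimulation with 500 pg/mL recombinant TGF-beta in 1% FBS medium at 37 degrees C.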
S2 tox: cell viability loss in ATXN counter-screen | S2 cells (HEK-293 line with an ATXN2-luciferase reporter) viability, CellTiter-Fluor protease fluorescence, 24 h | Potency, µM (series often up to 56.7 µM), hits mostly cytotoxic | 400,000 compounds, 0.49% hits | AID 651635; also: nearly all actives have a fitted effect of over 40% in size
ATXN2 expr inh: reduces ATXN2 reporter expression in HEK-293 cells | HEK-293 ATXN2-luciferase reporter, luminescence, 24 h | Potency, µM (series often up to 57 µM), inactives show at the top dose activity change, negative = inhibition, hits mostly inhibitors | 360,000 compounds, 0.72% hits | AID 1745845; also: % is scaled to controls: 0 for no effect and ±100 for the full control effect; nearly all actives have a fitted effect of over 55% in size
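qHTS (up to 57 uM final) was run with 24 h compound exposure of reporter cells at 37 °C. Each well was multiplexed: SteadyGlo luminescence measured ATXN2-luciferase expression after a fluorogenic Gly-Phe-AFC viability readout (25 uM final).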
HepG2 tox-1: counter-screen for TGF-b inhibitors: cytotoxicity in HepG2 cells. 410,000 compounds, 0.76% hits. Potency, µM (highest dose often 46.1 µM), for inactives: at the highest dose activity change, negative = cytotoxicity, usual class: cytotoxic. HepG2 CAGA-GFP viability, ATP luminescence, 18 h
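CellTiter-Glo luminescence gave cytotoxicity after 18 hours at 37 degrees C. The cells were HepG2 CAGA-GFP in 1% FBS DMEM, stimulated with 500 pg/mL TGF-beta after compound addition. %Activity was normalised to no-cell wells (complete cell-killing) and DMSO (no toxicity), and curves were fitted and classified.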
HT1080 IDH1KD tx: toxicity to HT-1080 IDH1 knockdown cells (counter line); Potency, µM (highest dose often 46.1 µM), without a hit: top-dose activity, negative = toxicity, usual class: cytotoxic; HT-1080 IDH1 knockdown viability, ATP luminescence, 48 h; 360,000 compounds, 2% hits;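 also: 0% = DMSO wells and -100% = cell-free medium wells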
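HT-1080-IDH1KD cells (IDH1 knocked down), 750/well in RPMI with 5% FBS, treated with compound 48 h at 37 degrees C. Viability by CellTiter-Glo luminescence, normalised to DMSO and no-cell wells; concentration-response curves classed.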
TGFb CAGA inh: confirmation of TGF-b signaling inhibitors in HepG2 reporter cells. shares compounds with TGFb inhibitor. HepG2 CAGA-GFP TGF-b reporter, GFP fluorescence, 18 h; cells stimulated with TGF-beta, 500 pg/mL. Potency, µM (highest dose often 46.1 µM), for the others: top-dose activity, negative = inhibition, hits mostly inhibitors. 1,600 compounds, 63% hits; also: % is scaled to controls: 0 for no effect and ±100 for the full control effect; nearly all actives have a fitted effect of over 65% in size
HepG2 tox-2: counter-screen for TGF-b inhibitors: cytotoxicity in HepG2 cells. AID 720535. 1,600 compounds, 27% hits. shares compounds with TGFb inhibitor. HepG2 CAGA-GFP viability, ATP luminescence, 18 h; cells stimulated with TGF-beta, 500 pg/mL. Potency, µM (doses to about 46.1 µM), for inactives: top-dose activity, negative = cytotoxicity, actives largely listed as inhibitors; also: % is scaled to controls: 0 for no effect and ±100 for the full control effect; nearly all actives have a fitted effect of over 70% in size
CCL64 TGFb inh: orthogonal confirmation of TGF-b inhibitors in CCL64 cells; 1,600 compounds, 41% hits; Potency, µM (series often up to 46.1 µM), inactives show at the highest dose activity, negative = inhibition, hits mostly inhibitors; CCL64 CAGA-GFP reporter, TGF-b stimulated, GFP fluorescence, 18 h; shares compounds with TGFb inhibitor; also: nearly all actives have a fitted effect of over 65% in size
TGFb COP inh: TGF-b inhibition validated with COP promoter. shares compounds with TGFb inhibitor. HepG2 COP-GFP TGF-b reporter, GFP fluorescence, 18 h; cells stimulated by added recombinant TGF-beta. Potency, µM (titrated, usually from 46.1 µM), without a hit: at the top dose activity, negative = inhibition, hits mostly inhibitors. 1,600 compounds, 3% hits. AID 720537; also: nearly all actives have a fitted effect of over 70% in size
The depositor's hits bear a star; i = inactive; ? = inconclusive; . = no result given. Most compounds without a hit are left out; they make up all but 3.9% or so of the library. Calls follow the shape of the dose curve; as a rule, active = well fitted curve in the direction sought with a large enough effect; inconclusive = small, poorly fitted or top-dose-only effect, or another doubt; inactive = no such curve, though single readings can be large; an effect the other way counts as inactive or inconclusive. Potency is read from the fitted curve at half-maximal effect.

SMILES | HT1080-NT tox | TGFb inhibitor | S2 tox | ATXN2 expr inh | HepG2 tox-1 | HT1080 IDH1KD tx | TGFb CAGA inh | HepG2 tox-2 | CCL64 TGFb inh | TGFb COP inh
CC(C)(C)c1ccc(C(=O)NCCN2CCOCC2)cc1 | 1% | 0% | i | . | 1% | 4% | . | . | . | .
COc1ccc(/C=N/n2cnc3c([nH]c4ccc(F)cc43)c2=O)cc1CN1CCCC1 | 0% | 7.1µM* | i | . | 7.1µM* | -1% | 16µM* | 23µM* | 23µM* | ?
CC1O[C@@H](OC2C(COC3OC(CO)C(O)[C@H](O)C3O)OC(OC3CC[C@]4(C)C(CC[C@@]5(C)[C@@H]4CC=C4[C@@H]6CC(C)(C)CC[C@]6(CO)C(O)C[C@]45C)C3(C)C)C(O)C2O)C(O)C(O)C1O (stereo partly specified) | 5% | 20% | i | 4% | -1% | 10% | . | . | . | .
O=C(Nc1ccc(N2CCOCC2)c(Cl)c1)c1ccc([N+](=O)[O-])o1 | 6.5µM* | 8.9µM* | ? | . | 13µM* | 4.6µM* | 15µM* | 21µM* | 13µM* | ?
O=C(Nc1c(Cl)ccc2nsnc12)c1ccc([N+](=O)[O-])o1 | 3% | 10µM* | i | -12% | 13µM* | -18% | 8.2µM* | ? | ? | ?
O=C(CCS(=O)(=O)c1nc(-c2cccs2)cc(C(F)(F)F)n1)Nc1cccc(O)c1 | . | ? | . | . | -93% | . | . | . | . | .
Cc1ccc(S(=O)(=O)c2c(O)cc(C)c(NS(=O)(=O)c3ccc(Br)cc3)c2C)cc1 | . | ? | i | ? | -56% | . | . | . | . | .
CCOc1cc(/C=C2\COc3ccccc3C2=O)cc(Br)c1OCC(=O)N(C)C | 18µM* | 3.5µM* | . | 22µM* | 13µM* | 13µM* | 16µM* | ? | 15µM* | ?
COc1cccc(/C=C/c2nc(C#N)c(N3CCC(C(N)=O)CC3)o2)c1 | . | -8% | . | 5% | -15% | . | . | . | . | .
CC(=O)Nc1ccn(C2CC3OCC(NC(=O)C(NC(=O)OC(C)(C)C)C(C)OCc4ccccc4)C3O2)c(=O)n1 (stereo unspecified) | . | -11% | . | . | 2% | . | . | . | . | .
Cn1nnnc1Sc1ncnc2scc(-c3ccccc3)c12 | -4% | ? | ? | ? | -27% | -23% | . | . | . | .
C=C(C)c1cccc(C(C)(C)NC(=O)Nc2nnc(C(C)C)s2)c1 | 16% | 8.9µM* | ? | . | 8% | 1% | ? | 0% | -6% | -1%
